The source of these data is the OligoGym collection.
Note: reference of the scale not given here.

One test concerns the target CDKL2. The test can be described thus: pooled miR-30 sensor sort-seq; sequence = guide strand. The following applies: shRNA.
As for TTTAAATAGTTTATAATCCTTA, the sensor-assay potency score (higher = more potent) was -0.355.
In turn, TTAGTAACTTGATTTCTCGCAT registered a sensor-assay potency score (higher = more potent) of 0.346.
On the same count and under the same terms, then TTAGATAAAGAAACATTTCTGG, with 0.295; and TTTCTTTCTTCAACTAAGGAAT, with -1.1.
TTTAACTGTAGTTCTTGGGAAA came in with a sensor-assay potency score (higher = more potent) of -0.938.
Still for that read-out and setting: then TTCAACTAAGGAATCATCTTTT, with 0.409.

Another test has as its target CDKN2B. The test is described as above. The following applies: shRNA.
ATCATGCACCGGTCGGGTGAGA: the sensor-assay potency score (higher = more potent) is -1.72.
TTTCTTAGTCTGACCTCTGCAC yielded a sensor-assay potency score (higher = more potent) of 0.0018.
Still for that read-out and setting: the same measure for TATAATGATCAAGCAACCCTGG: 0.0689.
In the case of TCATCCTGTGTAGTCTGCCTGC, the sensor-assay potency score (higher = more potent) is -0.705.
For TAGCATCTGTCGTCGCTTGCAC, the sensor-assay potency score (higher = more potent) is -0.163.
In turn, TTGGAGTGAACGCATCGACTGC returned a sensor-assay potency score (higher = more potent) of -0.833.
Still for that read-out and setting: then AGGTACCCTGCAACGTCGCGGT, with -1.5; and TGTCGCACCTTCTCCACTAGTC, with -0.304.
The same measure, in the same setting: then TTAACTGAGAGCCACTAGTTAT, with -1.26; and TGCGCAGGTACCCTGCAACGTC, with -1.43.
TAGTCTGACCTCTGCACCCTGA displayed a sensor-assay potency score (higher = more potent) of -1.07.
Still for that read-out and setting: the same measure for TTTAGCATCTGTCGTCGCTTGC: 0.0347; for TCCCGAAACGGTTGACTCCGTT: -1.06.
TTCCAGGAGCTGTCGCACCTTC showed a sensor-assay potency score (higher = more potent) of -0.732.
The same measure, in the same setting: then TTTTTCAGCAATCTTTTGGGAA, with -0.00426.
Same read-out and setting: the same measure for TATTTCTTAGTCTGACCTCTGC: -0.197; for AAACGGTTGACTCCGTTGGGAT: -1.42.
On the same count and under the same terms, the same measure for TAATTTACTGCATAAGTGCATC: -0.823; for TTGACTCCGTTGGGATCCGCGC: -1.43.
Consider TTTTAGCATCTGTCGTCGCTTG, for which the sensor-assay potency score (higher = more potent) was 0.0607.
Same read-out and setting: then TTTACTGCATAAGTGCATCTAT, with 0.135; and TGCACCGGTCGGGTGAGAGTGG, with -1.46.
Take TAAGAAAATAAAGTCGTTGTGG: the sensor-assay potency score (higher = more potent) was 0.511.

The target of a further test is CEACAM7. The test is described as above. The conditions noted are these: shRNA.
TAGAGGTCTAACTCTAACAGGG: the sensor-assay potency score (higher = more potent) was -0.585.
The sequence ATATCTTTGTTCTCCACCGGAT returned a sensor-assay potency score (higher = more potent) of -0.501.
On the same count and under the same terms, the same measure for TATCTTTGTTCTCCACCGGATT: -1.29; for TATATTGTCTCTCGACCGTTGT: -0.124.
On the same count and under the same terms, then AATATCTTTGTTCTCCACCGGA, with -0.351; and TTCATTCACAAGATTTTCTTTT, with -0.349.
Same read-out and setting: then AACTTGCTTGTACTGACTCATA, with -1.59; and TAACGTTCTGGATCAGCAGGGT, with 0.257; and TACTTCTTCATTCACAAGATTT, with -1.52.
Sequence TTGACTTATATTTTTTACATAT returned a sensor-assay potency score (higher = more potent) of -1.26.
On the same count and under the same terms, then TTGTCTCTCGACCGTTGTGTGC, with -1.35.
